# According to PubChem BioAssay (EPA / NIEHS):
# Results filed as inconclusive are left out. The source made the active and inactive calls. Rule for the calls: active = hit-call score of the fitted dose curve at least 0.9, where 1 is the maximum; inconclusive = response in the unintended direction; inactive = score below 0.9.
# Key:
# [1] = target: human Elastase, ELANE (gene 1991) (UniProt P08246); experiment: NVS_ENZ_hElastase: NovaScreen (NVS) Enzymatic Assay for human Elastase (AID 2283153)
# Summary of the method: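 Cell-free elastase from human neutrophils, 1.5 h after dosing, activity read by absorbance. Primary screen in duplicate at 25 uM; hits (e.g., 30% inhibition) rerun in singleton concentration-response up to 50 uM, fitted versus DMSO.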
# [2] = target: human Janus Kinase 2 (Jak2), JAK2 (gene 3717) (UniProt O60674); experiment: NVS_ENZ_hJak2: NovaScreen (NVS) Enzymatic Assay for human Janus Kinase 2 (Jak2) (AID 2283169)
# Chain of human Janus Kinase 2 (Jak2), JAK2 (gene 3717) (O60674 whole entry, looked up): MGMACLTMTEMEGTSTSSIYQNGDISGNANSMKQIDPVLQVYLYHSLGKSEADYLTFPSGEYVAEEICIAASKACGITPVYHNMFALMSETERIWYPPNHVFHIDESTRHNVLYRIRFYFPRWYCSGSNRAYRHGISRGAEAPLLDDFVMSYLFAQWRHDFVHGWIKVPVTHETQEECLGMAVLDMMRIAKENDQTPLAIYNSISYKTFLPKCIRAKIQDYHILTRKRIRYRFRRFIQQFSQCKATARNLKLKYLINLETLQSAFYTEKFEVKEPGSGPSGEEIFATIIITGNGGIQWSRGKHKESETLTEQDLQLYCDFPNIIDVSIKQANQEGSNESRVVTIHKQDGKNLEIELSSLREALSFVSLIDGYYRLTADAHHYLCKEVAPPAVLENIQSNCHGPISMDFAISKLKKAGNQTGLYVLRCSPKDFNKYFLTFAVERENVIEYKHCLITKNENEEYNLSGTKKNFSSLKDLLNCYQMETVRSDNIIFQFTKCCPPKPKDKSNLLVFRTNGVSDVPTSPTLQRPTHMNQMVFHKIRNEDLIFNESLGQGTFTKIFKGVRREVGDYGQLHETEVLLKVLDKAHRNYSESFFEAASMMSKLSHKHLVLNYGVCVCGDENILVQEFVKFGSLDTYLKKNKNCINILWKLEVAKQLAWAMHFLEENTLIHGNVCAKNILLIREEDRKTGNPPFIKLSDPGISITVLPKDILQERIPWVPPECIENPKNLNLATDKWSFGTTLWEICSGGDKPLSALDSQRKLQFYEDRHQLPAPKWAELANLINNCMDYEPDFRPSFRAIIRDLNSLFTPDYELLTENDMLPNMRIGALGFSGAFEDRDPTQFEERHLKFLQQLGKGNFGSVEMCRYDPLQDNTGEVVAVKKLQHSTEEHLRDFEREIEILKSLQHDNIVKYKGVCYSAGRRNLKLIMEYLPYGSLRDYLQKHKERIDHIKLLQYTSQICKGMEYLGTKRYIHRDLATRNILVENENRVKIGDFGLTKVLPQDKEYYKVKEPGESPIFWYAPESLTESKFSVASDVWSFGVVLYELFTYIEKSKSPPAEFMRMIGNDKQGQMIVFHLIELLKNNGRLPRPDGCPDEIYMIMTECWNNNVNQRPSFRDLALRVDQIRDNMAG
# Summary of the method: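 Cell-free recombinant human JAK2 enzyme activity assay, fluorescence/electrophoretic mobility shift read 1 h after dosing. Screened in duplicate at 25 uM, then concentration-response up to 50 uM; activity as signal loss relative to DMSO.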
# [3] = target: human Phosphodiesterase 5 (PDE5), PDE5A (gene 8654) (UniProt O76074); experiment: NVS_ENZ_hPDE5: NovaScreen (NVS) Enzymatic Assay for human Phosphodiesterase 5 (PDE5) (AID 2283194)
# Summary of the method: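 Recombinant human PDE5 with specific substrate, read 1 h after dosing by fluorescence with electrophoretic mobility-shift separation of substrate and product. Initial single-concentration duplicate screen at 25 uM, actives followed in concentration series; loss of activity versus DMSO.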
# [4] = target: human Esterase Plasma (ES), BCHE (gene 590) (UniProt P06276); experiment: NVS_ENZ_hES: NovaScreen (NVS) Enzymatic Assay for human Esterase Plasma (ES) (AID 2283157)
# Chain of human Esterase Plasma (ES), BCHE (gene 590) (P06276 whole entry, looked up): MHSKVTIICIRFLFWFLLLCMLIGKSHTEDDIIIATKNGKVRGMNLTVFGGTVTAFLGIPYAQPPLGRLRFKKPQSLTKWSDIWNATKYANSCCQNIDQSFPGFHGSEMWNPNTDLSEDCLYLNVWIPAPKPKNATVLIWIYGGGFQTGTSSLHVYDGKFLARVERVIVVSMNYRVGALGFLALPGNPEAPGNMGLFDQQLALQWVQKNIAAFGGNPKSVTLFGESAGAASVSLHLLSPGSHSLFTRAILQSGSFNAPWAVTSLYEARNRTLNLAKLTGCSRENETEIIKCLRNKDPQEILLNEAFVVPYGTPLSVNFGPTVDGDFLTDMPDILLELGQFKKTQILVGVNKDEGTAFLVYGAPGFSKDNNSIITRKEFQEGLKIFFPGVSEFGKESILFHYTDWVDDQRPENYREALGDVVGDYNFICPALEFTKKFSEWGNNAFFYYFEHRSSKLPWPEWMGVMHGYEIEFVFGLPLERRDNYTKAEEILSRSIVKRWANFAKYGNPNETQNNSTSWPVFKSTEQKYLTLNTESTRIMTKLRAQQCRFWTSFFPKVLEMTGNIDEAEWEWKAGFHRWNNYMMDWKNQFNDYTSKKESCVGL
# Summary of the method: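 Cell-free enzyme assay using esterase extracted from human plasma; colorimetric absorbance read 0.25 hour after dosing. Single-concentration duplicate screen at 25 uM, then concentration-response up to 50 uM; loss of signal scored against DMSO baseline.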
# [5] = target: human Matrix Metalloproteinase-2 (MMP2), MMP2 (gene 4313) (UniProt P08253); experiment: NVS_ENZ_hMMP2: NovaScreen (NVS) Enzymatic Assay for human Matrix Metalloproteinase-2 (MMP2) (AID 2283184)
# Chain of human Matrix Metalloproteinase-2 (MMP2), MMP2 (gene 4313) (P08253 whole entry, looked up): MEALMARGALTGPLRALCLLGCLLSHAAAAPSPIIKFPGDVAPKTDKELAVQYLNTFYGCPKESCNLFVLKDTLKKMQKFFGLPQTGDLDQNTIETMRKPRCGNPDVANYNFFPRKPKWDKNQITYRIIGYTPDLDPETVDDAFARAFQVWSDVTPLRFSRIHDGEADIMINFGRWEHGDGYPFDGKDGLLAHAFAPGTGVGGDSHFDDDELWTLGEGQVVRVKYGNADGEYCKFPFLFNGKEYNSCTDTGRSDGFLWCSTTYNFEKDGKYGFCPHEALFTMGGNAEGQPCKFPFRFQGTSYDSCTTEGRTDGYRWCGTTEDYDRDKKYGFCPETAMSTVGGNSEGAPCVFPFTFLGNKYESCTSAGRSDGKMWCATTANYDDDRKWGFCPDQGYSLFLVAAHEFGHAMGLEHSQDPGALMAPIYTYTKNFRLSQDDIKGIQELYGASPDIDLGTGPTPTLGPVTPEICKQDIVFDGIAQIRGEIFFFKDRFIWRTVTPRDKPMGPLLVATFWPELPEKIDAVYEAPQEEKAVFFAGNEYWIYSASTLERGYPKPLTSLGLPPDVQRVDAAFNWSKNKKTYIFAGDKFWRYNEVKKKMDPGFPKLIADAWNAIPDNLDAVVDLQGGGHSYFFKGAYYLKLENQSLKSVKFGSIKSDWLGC
# Summary of the method: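 Cell-free recombinant MMP2 activity with a fluorescent substrate, read 1 h after dosing. Primary screen in duplicate at 25 uM; actives then run in concentration series; loss of signal fitted versus DMSO.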
# [6] = target: human Mitogen- and Stress-activated Protein Kinase-1 (Msk1), RPS6KA5 (gene 9252) (UniProt O75582); experiment: NVS_ENZ_hMsk1: NovaScreen (NVS) Enzymatic Assay for human Mitogen- and Stress-activated Protein Kinase-1 (Msk1) (AID 2283187)
# Chain of human Mitogen- and Stress-activated Protein Kinase-1 (Msk1), RPS6KA5 (gene 9252) (O75582 whole entry, looked up): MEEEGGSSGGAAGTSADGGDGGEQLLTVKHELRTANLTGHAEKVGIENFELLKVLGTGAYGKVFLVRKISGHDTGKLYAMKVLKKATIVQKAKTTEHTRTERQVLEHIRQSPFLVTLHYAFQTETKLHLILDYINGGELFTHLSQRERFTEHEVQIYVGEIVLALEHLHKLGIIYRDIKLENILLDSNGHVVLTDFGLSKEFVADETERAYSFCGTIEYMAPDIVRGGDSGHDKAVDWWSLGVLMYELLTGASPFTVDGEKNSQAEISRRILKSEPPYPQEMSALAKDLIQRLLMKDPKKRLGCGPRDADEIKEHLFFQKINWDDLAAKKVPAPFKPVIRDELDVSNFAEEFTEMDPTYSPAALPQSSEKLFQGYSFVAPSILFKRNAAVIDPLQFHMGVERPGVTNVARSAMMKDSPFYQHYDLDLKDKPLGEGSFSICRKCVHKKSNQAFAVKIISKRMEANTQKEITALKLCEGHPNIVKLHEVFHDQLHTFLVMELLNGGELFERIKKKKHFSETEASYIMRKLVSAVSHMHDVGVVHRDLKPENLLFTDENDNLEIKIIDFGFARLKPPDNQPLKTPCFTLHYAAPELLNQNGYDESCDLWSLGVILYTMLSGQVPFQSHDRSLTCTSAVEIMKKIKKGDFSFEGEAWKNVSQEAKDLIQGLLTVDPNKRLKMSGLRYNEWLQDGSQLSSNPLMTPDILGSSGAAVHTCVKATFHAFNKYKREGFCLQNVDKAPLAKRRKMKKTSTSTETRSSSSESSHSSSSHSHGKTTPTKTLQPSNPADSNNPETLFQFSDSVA
# Summary of the method: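 Recombinant kinase with fluorescent substrate; product separated by electrophoretic mobility shift, read 1 h after dosing. Screened in duplicate at 25 uM; hits (e.g. ≥30% inhibition) tested in concentration–response up to 50 uM. DMSO baseline.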
# [7] = target: human Ephrin type-A Receptor 1 (EphA1), EPHA1 (gene 2041) (UniProt P21709); experiment: NVS_ENZ_hEphA1: NovaScreen (NVS) Enzymatic Assay for human Ephrin type-A Receptor 1 (EphA1) (AID 2283158);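 note: activity is signal loss versus DMSO meaning EphA1 kinase inhibition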
# Chain of human Ephrin type-A Receptor 1 (EphA1), EPHA1 (gene 2041) (P21709 whole entry, looked up): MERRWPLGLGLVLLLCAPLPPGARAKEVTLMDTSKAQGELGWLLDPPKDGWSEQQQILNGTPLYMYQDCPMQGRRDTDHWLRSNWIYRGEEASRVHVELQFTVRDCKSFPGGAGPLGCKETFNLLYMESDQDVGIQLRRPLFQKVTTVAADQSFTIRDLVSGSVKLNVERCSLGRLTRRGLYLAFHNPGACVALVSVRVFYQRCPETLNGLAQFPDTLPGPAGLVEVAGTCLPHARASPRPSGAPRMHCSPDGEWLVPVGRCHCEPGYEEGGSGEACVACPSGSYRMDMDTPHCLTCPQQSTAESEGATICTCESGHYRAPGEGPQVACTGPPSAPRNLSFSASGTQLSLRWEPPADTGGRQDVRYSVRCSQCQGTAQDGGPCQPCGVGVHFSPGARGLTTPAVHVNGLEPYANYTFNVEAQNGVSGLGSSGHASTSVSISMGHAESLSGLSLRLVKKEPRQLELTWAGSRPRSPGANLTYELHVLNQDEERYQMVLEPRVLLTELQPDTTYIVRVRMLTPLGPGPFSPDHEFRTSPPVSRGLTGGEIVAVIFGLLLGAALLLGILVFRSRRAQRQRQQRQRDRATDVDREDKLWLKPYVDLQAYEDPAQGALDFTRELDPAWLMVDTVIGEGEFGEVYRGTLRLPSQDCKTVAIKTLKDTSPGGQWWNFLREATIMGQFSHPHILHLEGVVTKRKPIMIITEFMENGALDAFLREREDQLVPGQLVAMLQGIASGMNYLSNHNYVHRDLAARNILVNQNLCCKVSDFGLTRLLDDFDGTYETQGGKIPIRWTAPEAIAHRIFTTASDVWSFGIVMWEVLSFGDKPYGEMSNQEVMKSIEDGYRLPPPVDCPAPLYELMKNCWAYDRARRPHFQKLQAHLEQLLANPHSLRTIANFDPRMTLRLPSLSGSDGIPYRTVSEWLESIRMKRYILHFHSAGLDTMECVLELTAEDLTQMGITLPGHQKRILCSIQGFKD
# Summary of the method: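 Fluorescent substrate conversion, resolved by mobility-shift separation, measured 1 hour post-dosing using recombinant enzyme; signal loss relative to DMSO baseline. Single-concentration duplicates at 25 uM preceded singleton concentration series topping at 50 uM.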
# [8] = target: human LYN Proto-Oncogene, Src family Tyrosine Kinase (LynA), LYN (gene 4067) (UniProt P07948); experiment: NVS_ENZ_hLynA: NovaScreen (NVS) Enzymatic Assay for human LYN Proto-Oncogene, Src family Tyrosine Kinase (LynA) (AID 2283173)
# Chain of human LYN Proto-Oncogene, Src family Tyrosine Kinase (LynA), LYN (gene 4067) (P07948 whole entry, looked up): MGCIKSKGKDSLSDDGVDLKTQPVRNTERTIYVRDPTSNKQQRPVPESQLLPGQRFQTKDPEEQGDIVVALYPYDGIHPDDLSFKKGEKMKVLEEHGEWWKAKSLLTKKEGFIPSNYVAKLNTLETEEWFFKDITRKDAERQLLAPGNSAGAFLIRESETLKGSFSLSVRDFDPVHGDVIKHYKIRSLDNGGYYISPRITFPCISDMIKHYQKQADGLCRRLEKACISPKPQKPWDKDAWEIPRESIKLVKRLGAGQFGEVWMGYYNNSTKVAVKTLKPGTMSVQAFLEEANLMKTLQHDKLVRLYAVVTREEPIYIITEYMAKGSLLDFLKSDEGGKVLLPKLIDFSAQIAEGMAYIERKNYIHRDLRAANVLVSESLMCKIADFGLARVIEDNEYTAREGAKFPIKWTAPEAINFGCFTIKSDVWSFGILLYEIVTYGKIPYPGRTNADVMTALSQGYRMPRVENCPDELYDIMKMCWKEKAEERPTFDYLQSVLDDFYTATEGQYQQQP
# Summary of the method: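 Recombinant kinase with fluorescent substrate; product separated from substrate by electrophoretic mobility shift and read 1 h after dosing. Duplicate screen at 25 uM, then concentration-response up to 50 uM; activity scored as signal loss against DMSO.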
# [9] = target: cAMP-dependent protein kinase catalytic subunit alpha (Homo sapiens) (UniProt P17612); experiment: NVS_ENZ_hPKA: NovaScreen (NVS) Enzymatic Assay for human Protein Kinase A (PKA) (AID 2283192)
# Summary of the method: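 Recombinant human PKA with specific fluorescent substrate, product separated by electrophoretic mobility shift, read 1 h after dosing. Primary screen at 25 uM in duplicate; actives then run in concentration-response up to 50 uM, activity relative to DMSO.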
# [10] = target: human FYN Proto-Oncogene, Src family Tyrosine Kinase (Fyn), FYN (gene 2534) (UniProt P06241); experiment: NVS_ENZ_hFyn: NovaScreen (NVS) Enzymatic Assay for human FYN Proto-Oncogene, Src family Tyrosine Kinase (Fyn) (AID 2283161)
# Summary of the method: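 Recombinant enzyme with fluorescent substrate, product separated by electrophoretic mobility shift; read 1 h after dosing. Duplicate 25 uM single-point screen, actives retested in concentration series; loss of signal vs DMSO.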
# [11] = target: Histone deacetylase 3 (Homo sapiens) (UniProt O15379); experiment: NVS_ENZ_hHDAC3: NovaScreen (NVS) Enzymatic Assay for human Histone Deacetylase 3 (HDAC3) (AID 2283163)
# Summary of the method: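 Recombinant human HDAC3 with fluorescent substrate, 1 h after dosing; product separated from substrate by electrophoretic mobility shift and read by fluorescence. Primary screen at 25 uM in duplicate; actives (e.g. ≥30% inhibition) retested in concentration-response up to 50 uM.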
# [12] = target: human Insulin Receptor (InsR), INSR (gene 3643) (UniProt P06213); experiment: NVS_ENZ_hInsR: NovaScreen (NVS) Enzymatic Assay for human Insulin Receptor (InsR) (AID 2283168)
# Summary of the method: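 Fluorescent substrate phosphorylation by recombinant kinase, product resolved by electrophoretic mobility shift, read 1 h after dosing. Screened in duplicate at 25 uM; hits (e.g., 30% inhibition) run in concentration-response to 50 uM; DMSO as baseline.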
# [13] = target: Mitogen-activated protein kinase 3 (Homo sapiens) (UniProt P27361); experiment: NVS_ENZ_hMAPK3: NovaScreen (NVS) Enzymatic Assay for human Mitogen-Activated Protein Kinase 3 (MAPK 3) (AID 2283177)
# Summary of the method: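 Cell-free enzymatic assay with recombinant protein and specific substrate; fluorescence and electrophoretic mobility shift read-out 1 h after dosing. Primary screen duplicate at 25 uM; actives then run in concentration-response up to 50 uM, loss of signal versus DMSO.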
# [14] = target: human Phosphodiesterase 4A1 (PDE4A1), PDE4A (gene 5141) (UniProt P27815); experiment: NVS_ENZ_hPDE4A1: NovaScreen (NVS) Enzymatic Assay for human Phosphodiesterase 4A1 (PDE4A1) (AID 2283191)
# Summary of the method: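 Cell-free recombinant human PDE4A1 with fluorescent substrate; product separated by electrophoretic mobility shift, 1 h. Screened at 25 uM, then up to 50 uM in concentration-response; loss of signal fitted against DMSO.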
# [15] = target: Collagenase 3 (Homo sapiens) (UniProt P45452); experiment: NVS_ENZ_hMMP13: NovaScreen (NVS) Enzymatic Assay for human Matrix Metalloproteinase-13 (MMP13) (AID 2283182)
# Summary of the method: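 Recombinant MMP13 cleaving fluorescent substrate, cell-free, measured 1 h after dosing. Primary duplicate screen at 25 uM; actives tested in concentration-response up to 50 uM; loss of signal relative to DMSO.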
# [16] = target: human Matrix Metalloproteinase-9 (MMP9), MMP9 (gene 4318) (UniProt P14780); experiment: NVS_ENZ_hMMP9: NovaScreen (NVS) Enzymatic Assay for human Matrix Metalloproteinase-9 (MMP9) (AID 2283190);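 note: cell-free recombinant MMP9 protease activity read by fluorescent substrate signal; active means inhibition seen as loss of fluorescence signal versus DMSO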
# Summary of the method: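 Cell-free recombinant MMP9 enzyme activity measured by fluorescence intensity 1 h after dosing. Primary screen in duplicate at 25 uM, actives followed in concentration series; loss of signal relative to DMSO.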
# Chain of human Elastase, ELANE (gene 1991) (P08246 whole entry, looked up): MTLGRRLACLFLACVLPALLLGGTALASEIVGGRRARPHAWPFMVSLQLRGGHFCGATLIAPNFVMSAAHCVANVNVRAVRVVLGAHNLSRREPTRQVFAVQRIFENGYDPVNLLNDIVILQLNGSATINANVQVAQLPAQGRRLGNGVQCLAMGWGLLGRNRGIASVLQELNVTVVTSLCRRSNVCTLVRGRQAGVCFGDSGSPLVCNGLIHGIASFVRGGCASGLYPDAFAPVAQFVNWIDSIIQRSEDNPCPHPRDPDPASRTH
structure (smiles),measurement,setting,value
CC(C)(O)c1ccc(CNC(=O)c2cccnc2Oc2ccc(F)cc2)cc1,outcome,[1],inactive
same,outcome,[2],inactive
same,outcome,[3],inactive
CCC(C)N(C)C(=O)c1cc2ccccc2c(-c2ccccc2Cl)n1 (stereo not given),AC50,[4],9.91 µM (active)
CSc1ccc(Oc2ccc(S(N)(=O)=O)cc2CN(C)C)cc1C,AC50,[4],0.108 µM (active)
same,AC50,[5],9.97 µM (active)
CN(C)C(=O)NC1(c2ccccc2)CCN(CC[C@@]2(c3ccc(F)c(F)c3)CN(C(=O)c3ccccc3)CCO2)CC1,AC50,[4],19.1 µM (active)
same,outcome,[6],inactive
same,AC50,[3],40 µM (active)
O=C(NS(=O)(=O)/C=C/c1cccs1)c1ccc(F)cc1Br,outcome,[7],inactive
O=C(N[C@@H](c1ccccc1)[C@@H]1CCCCN1)c1cccc(C(F)(F)F)c1Cl,AC50,[4],20.8 µM (active)
same,outcome,[8],inactive
same,outcome,[9],inactive
CCN(CC)CCOc1ccc(C(=C(Cl)c2ccccc2)c2ccccc2)cc1,outcome,[4],inactive
same,outcome,[7],inactive
same,AC50,[10],33.6 µM (active)
same,AC50,[11],4.17 µM (active)
same,AC50,[8],19.8 µM (active)
Cc1cc(Cc2ccc(N)c(C)c2)ccc1N,outcome,[1],inactive
same,outcome,[5],inactive
CCCCC(CC)COC(=O)CCCCCCCC(=O)OCC(CC)CCCC (stereo not given),AC50,[1],6.97 µM (active)
same,outcome,[12],inactive
CN(C)CCCN1c2ccccc2Sc2ccc(Cl)cc21,AC50,[4],7.76 µM (active)
same,outcome,[7],inactive
CN(C)C(=O)NC1(c2ccccc2)CCN(CCC[C@]2(c3ccc(Cl)c(Cl)c3)CCCN(C(=O)c3ccccc3)C2)CC1,AC50,[4],5.89 µM (active)
same,outcome,[2],inactive
same,outcome,[8],inactive
same,outcome,[13],inactive
same,outcome,[6],inactive
same,outcome,[14],inactive
same,outcome,[9],inactive
Cn1cnc2c1c(=O)[nH]c(=O)n2C,outcome,[4],inactive
same,outcome,[15],inactive
same,outcome,[5],inactive
same,outcome,[16],inactive
